Here are results for seven compounds from PubChem BioAssay.

The target in assay [1] is 6-phosphogluconate dehydrogenase, decarboxylating (Homo sapiens) (UniProt P52209). Description: 6PGD enzyme inhibitors, primary screen, biochemical, human, recombinant enzyme, NADPH absorbance (AID 1159550;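 active = at least 20% inhibition of 6-phosphogluconate dehydrogenase activity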). The following applies: recombinant 6PGD, NADPH absorbance 341 nm; at 10 µM; stronger effect = higher value.
A short description of assay [2]: differential killing of epithelial or mesenchymal cells, primary screen, imaging, PC-3E GFP, TEM4-18 mCherry, co-culture (AID 1345086;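 active = compounds killing one labelled cell type while sparing the other, by normalised counts and ratio limits, not self-fluorescent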;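 for all read-outs here: cells exposed to compound for 72 h before imaging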;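 for red/green cell ratio (normalised): normalised mesenchymal count divided by normalised epithelial count so high means epithelial killing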). The following applies: imaging cell counts, at 1 µM; for red/green cell ratio (normalised): actives lie on both sides, counts scaled to control wells, 1 = unselective.
The target of assay [3] is Mitogen-activated protein kinase 7 (Homo sapiens) (UniProt Q13164). Description: ERK5 transactivation activators in reporter cells, primary screen, cell-based, HTS (AID 1508626).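 Note: luciferase driven by Gal4-ERK5 fusion binding five Gal4 sites before minimal TATA.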 The following applies: HeLa Gal4-ERK5 transactivation, 18 h, at 5 µM, stronger effect = higher value.
Sequence of Mitogen-activated protein kinase 7 (Homo sapiens) (Q13164 whole entry, looked up, the tested form may be a part): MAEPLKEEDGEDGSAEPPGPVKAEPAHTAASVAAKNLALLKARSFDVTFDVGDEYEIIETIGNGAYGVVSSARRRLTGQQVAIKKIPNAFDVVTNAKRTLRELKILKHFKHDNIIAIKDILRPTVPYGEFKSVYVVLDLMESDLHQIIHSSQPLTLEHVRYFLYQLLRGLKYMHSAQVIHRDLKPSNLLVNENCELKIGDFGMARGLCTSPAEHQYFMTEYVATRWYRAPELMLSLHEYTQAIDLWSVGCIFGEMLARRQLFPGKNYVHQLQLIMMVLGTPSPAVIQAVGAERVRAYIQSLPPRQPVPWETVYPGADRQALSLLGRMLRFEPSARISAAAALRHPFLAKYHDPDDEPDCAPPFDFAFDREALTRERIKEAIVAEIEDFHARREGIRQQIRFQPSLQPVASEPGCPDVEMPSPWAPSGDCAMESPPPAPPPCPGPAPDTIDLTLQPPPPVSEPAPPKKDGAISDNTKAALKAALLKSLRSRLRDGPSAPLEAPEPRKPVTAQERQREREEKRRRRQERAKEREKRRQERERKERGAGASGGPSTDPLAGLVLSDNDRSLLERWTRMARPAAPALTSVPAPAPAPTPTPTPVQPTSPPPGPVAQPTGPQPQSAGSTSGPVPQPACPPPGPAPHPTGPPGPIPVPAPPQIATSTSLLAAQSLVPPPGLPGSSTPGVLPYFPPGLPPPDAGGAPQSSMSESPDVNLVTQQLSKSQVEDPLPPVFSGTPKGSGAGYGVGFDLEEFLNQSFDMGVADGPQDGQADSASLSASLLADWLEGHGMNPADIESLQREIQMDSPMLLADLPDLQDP
A short description of assay [4]: polyglutamine-triggered caspase-3 activation inhibitors, cell-based (AID 1583). The following applies: polyglutamine-induced caspase-3 activation, cell assay; stronger effect = higher value;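 tested at 10 µM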.
Assay [5] is described as follows: suppressors of polyQ aggregation in yeast, 75Q-TubU reporter (AID 1593). The following applies: Yeast 75Q polyglutamine aggregation reporter.
The nature of assay [6]: rescue of polyQ-huntingtin neuronal dysfunction in worms, whole organism, C. elegans mechanosensory neurons, N-terminal huntingtin (AID 1599). The following applies: touch response, stronger effect = higher value.
Assay [7] in a line: inhibitors of mitochondrial cytochrome c release, biochemical, purified mitochondria (AID 1603).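 Note: mouse liver mitochondria challenged with calcium chloride; signal normalized to the plate average as 100%.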 The following applies: stronger effect = lower value.
Assay [8] in a line: inhibitors of polyQ protein aggregation (AID 1604). The following applies: polyglutamine-induced protein aggregation inhibition assay; stronger effect = higher value; tested at 2.5 µM.
Assay [9] is described as follows: enhancers of glutamate uptake in motor neurons, MN-1 cell line (AID 1612).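 Note: tested at 1 µM final; 0% = mean of DMSO vehicle wells on each plate; positive means more glutamate uptake than control and negative means less.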 The following applies: MN-1 motor neuron cells, stronger effect = higher value.
A short description of assay [10]: suppressors of polyglutamine aggregation in yeast, 75Q-TubH (AID 1616). The following applies: S. cerevisiae 75Q-TubH polyglutamine aggregation suppression; stronger effect = higher value.
Assay [11] is described as follows: liver-stage malaria parasite growth inhibition, primary screen, cell-based, HepG2, luciferase luminescence, HepG2 viability (AID 624349; in the data active = parasite load remaining mostly below about 12%, no sharp cut-off; inactive = mostly above about 10%;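 note: 100% = mean of DMSO negative control wells on the same plate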). The following applies: P. berghei liver stage in HepG2, luciferase luminescence, concentration not given here; parasite load remaining: stronger effect = lower value; viability: measured here: HepG2 viability without parasites.
Assay [12] in a line: growth inhibition of DIPG glioma cells, dose response, cell-based, JHH-DIPG-1, MIPE4.0, CellTiter-Glo, qHTS (AID 1347062; cut-off not given, nearly all actives have AC50 up to about 27 µM). The following applies: JHH-DIPG-1 viability, CellTiter-Glo ATP luminescence.
Assay [13] can be described thus: survival rescue of mitochondrial mutant cells in low glucose, primary screen, MELAS cybrids, Rieske KO mouse fibroblasts, CellTiter-Glo (AID 1508586;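 active = mean z-score across replicates of 1.96 or higher in either the MELAS or the Rieske mutant cell line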;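 note: z relative to plate mean and SD of compound and empty wells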).
A short description of assay [14]: viability rescue of complex I mutant cybrids, primary screen, cell-based, galactose medium, ATP luminescence (AID 1645843;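 active = z-score of at least 1.8 in each of two replicates, scored against plate mean and spread of sample wells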;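 note: positive z means more ATP and so rescue of galactose-driven cybrid death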). The following applies: complex I mutant cybrid cells, 72 h, stronger effect = higher value.
Setting [15] is: measured here: epithelial PC-3E GFP cell survival.
Setting [16] is: measured here: mesenchymal TEM4-18 mCherry cell survival.

SMILES strings stand for the structures. “And” between values parts separate entries of the source, which are not always exact repeats. Equal entries are not always repeated. Inconclusive results are not listed. For some assays here: Results with a measured potency or affinity are listed apart. The source made the active and inactive calls.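 Rule for the calls, unless noted: active = luciferase signal above three times the same-plate solvent-only control wells; inactive = the rest.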

Sequence of 6-phosphogluconate dehydrogenase, decarboxylating (Homo sapiens) (P52209 whole entry, looked up): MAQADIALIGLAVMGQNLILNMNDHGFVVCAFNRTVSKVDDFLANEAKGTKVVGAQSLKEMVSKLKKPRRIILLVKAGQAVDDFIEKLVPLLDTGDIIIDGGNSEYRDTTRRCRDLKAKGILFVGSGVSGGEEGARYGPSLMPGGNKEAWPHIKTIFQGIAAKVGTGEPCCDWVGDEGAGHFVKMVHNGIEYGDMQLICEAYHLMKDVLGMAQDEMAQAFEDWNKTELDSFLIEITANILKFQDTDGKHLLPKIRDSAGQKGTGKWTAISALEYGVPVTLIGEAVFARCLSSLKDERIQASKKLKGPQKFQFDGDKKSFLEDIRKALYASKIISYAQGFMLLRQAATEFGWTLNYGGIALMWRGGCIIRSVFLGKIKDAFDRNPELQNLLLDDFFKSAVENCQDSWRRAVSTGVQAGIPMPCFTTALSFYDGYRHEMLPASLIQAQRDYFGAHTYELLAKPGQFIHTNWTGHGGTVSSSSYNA

Take `O=C(O)C1(O)C[C@@H](O)C(O)[C@H](O)C1` (stereo partly drawn): in [1], the inhibition was 5.01% (inactive). In addition, the red/green cell ratio (normalised) in assay [2] is 0.8 (inactive). Further, the normalised cell number in assay [2] (setting [15]) was determined as 1.27; in assay [2] (setting [16]), 1.02. Also, the luciferase signal in [3] is 12 AU (inactive).
For `COc1cc(OC)c2ccc(=O)oc2c1`, the results for the inhibition in [4] and in [1] were -1.21% and 9.07% (inactive), respectively. The compound further displayed a score in assay [5] of 0.96. This compound came in with a rescue above control in assay [6] of 0.64. In addition, in assay [7], the cytochrome c release ratio came to 0.64. The inhibition of aggregation in assay [8] turned out to be 96.2%. For the same compound, the glutamate uptake change in assay [9] was -7.62%. Also, the aggregation suppression score in assay [10] was 0.869. The parasite load remaining in [11] was 128% (inactive). For the same compound, the viability in [11] is 69.7%. Besides, the red/green cell ratio (normalised) in assay [2] was 1.1 (inactive). Also, the normalised cell number is 0.96 in assay [2] (setting [15]) and 1.05 in assay [2] (setting [16]). In assay [3], the luciferase signal was 64 AU (inactive).
As for `NC(=O)c1cccc(N)c1`, the inhibition in assay [4] is -48.2%; in assay [1], 10.1% (inactive). For the same compound, in [5], the score was found to be 1.17. In assay [6], this compound gave a rescue above control of -8.42. Moreover, in assay [7], the cytochrome c release ratio worked out at 1.08. This compound also yielded an inhibition of aggregation in assay [8] of 86.1%. Further, the glutamate uptake change in assay [9] amounted to 20.1%. For the same compound, the aggregation suppression score in assay [10] was determined as 1.37. Also, in assay [12], the compound was called inactive. Also, the z-score in [13] (MELAS cybrid survival, CellTiter-Glo 48 h, stronger effect = higher value) was -0.453 (inactive) and -0.332 (inactive); in assay [13] (Rieske KO mouse fibroblast survival, CellTiter-Glo 72 h), 0.178 and -0.721; in assay [14] it was 0.345 (inactive) and 1.35 (inactive). The luciferase signal in assay [3] was 104 AU (inactive).
As for `Oc1ccc([C@H]2Oc3cc(O)cc(O)c3C[C@H]2O)cc1`, the inhibition in assay [1] was 2.29% (inactive). In addition, the red/green cell ratio (normalised) in [2] was 0.95 (inactive). The figures for the normalised cell number in assay [2] (setting [15]) and in assay [2] (setting [16]) were 0.99 and 0.94, respectively. The luciferase signal in [3] is 140 AU (inactive).
On to `N#Cc1ccc2c(c1)N(CCCN1CCC(O)CC1)c1ccccc1S2`, for which the inhibition is -41.8% in [4] and -2.33% (inactive) in [1]. The score in [5] is 1.21. The rescue above control in assay [6] worked out at 2.76. Further, the cytochrome c release ratio in [7] stood at 0.74. The same compound displayed an inhibition of aggregation in assay [8] of 41.2%. For the same compound, the glutamate uptake change in assay [9] was found to be 8.34%. Besides, the aggregation suppression score in assay [10] came to 1.12. Besides, in assay [11], the parasite load remaining is 134% (inactive). This compound showed a viability in assay [11] of 87.2%. Also, the red/green cell ratio (normalised) in assay [2] is 1.05 (inactive). Further, the results for the normalised cell number in assay [2] (setting [15]) and in assay [2] (setting [16]) were 0.87 and 0.92, respectively. Further, the luciferase signal in assay [3] is 96 AU (inactive).
For `O=c1[nH]c2cc(Cl)c(Cl)cc2[nH]c1=O`, in assay [1], the inhibition was 1.1% (inactive). Also, the red/green cell ratio (normalised) in assay [2] was 1.09 (inactive). Also, the normalised cell number in [2] (setting [15]) came to 0.94; in [2] (setting [16]) it was 1.02. In addition, the luciferase signal in assay [3] was 40 AU (inactive).
On to `O=C1C=CC(=C(c2ccc(O)cc2)c2ccc(O)cc2)C=C1`, for which the inhibition was 28.5% in assay [4] and 7.03% (inactive) in assay [1]. Besides, the score in assay [5] is 1.1. Moreover, in assay [6], the rescue above control was -3.26. Moreover, the cytochrome c release ratio in [7] turned out to be 1.26. Besides, the inhibition of aggregation in assay [8] was found to be 83.1%. For the same compound, the glutamate uptake change in assay [9] is -0.24%. The aggregation suppression score in assay [10] turned out to be 1.13. The red/green cell ratio (normalised) in assay [2] was 0.79 (inactive). Moreover, the normalised cell number in assay [2] (setting [15]) was determined as 1.03; in assay [2] (setting [16]) it was 0.82. Moreover, the luciferase signal in assay [3] is 148 AU (inactive).
